In article PMC7862700, “An all-to-all approach to the identification of sequence-specific readers for epigenetic DNA modifications on cytosine” one finds binding signal data, which are given here for one sequence.

Holding throughout (test): DAPPL (digital affinity profiling via proximity ligation, sequencing); 10 mM Tris-HCl pH 7.5, 50 mM NaCl, 1 mM DTT, 4% glycerol, room temperature, 30 min; GST-TFs on glutathione beads, 16-mer random dsDNA library, 0.1% formaldehyde crosslink after washing; high values mean tight binding
The target in one assay is T1, FEV (Homo sapiens, UniProt Q99581 1-238).
T1 sequence: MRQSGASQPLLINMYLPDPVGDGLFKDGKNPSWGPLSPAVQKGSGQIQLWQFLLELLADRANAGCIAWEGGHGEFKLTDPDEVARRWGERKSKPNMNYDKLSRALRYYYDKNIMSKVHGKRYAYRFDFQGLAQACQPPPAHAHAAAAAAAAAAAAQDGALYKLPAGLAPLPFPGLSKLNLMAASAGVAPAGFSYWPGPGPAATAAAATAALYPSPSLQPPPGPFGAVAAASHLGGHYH
The following applies: protein: recombinant; tags: N-terminal GST; dsDNA, one strand shown. In outline: (§1)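 Human transcription factors fused to GST were expressed in yeast, captured on glutathione beads, given DNA barcodes and pooled with a GST-only negative control. Pools were incubated with 200 nmole of a 16-mer random double-stranded DNA library in Tris/NaCl/DTT/glycerol buffer at room temperature for 30 min. They were then washed, crosslinked with 0.1% formaldehyde, proximity-ligated (BsaI/T4 ligase, 1 h, 37 °C), PCR-amplified and sequenced on an Illumina NextSeq500. Binding signal is each 6-mer's read frequency for a factor divided by its frequency for the GST control.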

A further assay concerns the target ETV5 (Homo sapiens, UniProt P41161 1-510). Conditions: protein: recombinant; tags: N-terminal GST; dsDNA, one strand shown. The essentials:
as §1

A further assay addresses HSF1 (Homo sapiens, UniProt Q00613 1-529). Conditions: protein: recombinant; tags: N-terminal GST; chain copies: 3; dsDNA, one strand shown. The essentials: as §1
The target of the next assay is T2, SPIC (Homo sapiens, UniProt Q8N5J4 1-248).
T2 sequence: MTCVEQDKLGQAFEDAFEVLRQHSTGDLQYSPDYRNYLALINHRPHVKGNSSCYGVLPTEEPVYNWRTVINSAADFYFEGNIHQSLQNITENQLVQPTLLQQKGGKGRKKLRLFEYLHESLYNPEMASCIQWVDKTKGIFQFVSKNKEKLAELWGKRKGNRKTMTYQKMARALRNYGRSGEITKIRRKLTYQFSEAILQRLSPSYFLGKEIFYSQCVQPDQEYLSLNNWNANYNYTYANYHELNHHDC
Conditions: protein: recombinant; tags: N-terminal GST; dsDNA, one strand shown. In outline: as §1

In another assay the target is ELF4 (Homo sapiens, UniProt Q99607 1-663). The following applies: protein: recombinant; tags: N-terminal GST; dsDNA, one strand shown. The essentials:
as §1

In the next assay the target is T3, ELK4 (Homo sapiens, UniProt P28324-2 1-405).
T3 sequence: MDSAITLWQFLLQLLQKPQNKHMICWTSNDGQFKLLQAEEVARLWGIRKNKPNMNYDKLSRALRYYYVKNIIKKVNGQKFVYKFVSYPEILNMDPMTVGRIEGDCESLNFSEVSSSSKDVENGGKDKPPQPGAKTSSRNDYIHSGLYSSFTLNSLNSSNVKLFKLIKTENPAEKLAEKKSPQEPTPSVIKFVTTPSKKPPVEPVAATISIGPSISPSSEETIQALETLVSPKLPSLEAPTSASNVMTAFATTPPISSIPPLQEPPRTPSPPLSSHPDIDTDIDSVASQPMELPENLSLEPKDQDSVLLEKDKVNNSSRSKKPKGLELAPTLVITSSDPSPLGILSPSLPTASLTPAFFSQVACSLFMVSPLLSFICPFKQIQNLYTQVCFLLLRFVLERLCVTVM
The following applies: protein: recombinant; tags: N-terminal GST; dsDNA, one strand shown. The essentials: as §1

Another assay deals with T4, ETV2 (Homo sapiens, UniProt O00321 1-342).
T4 sequence: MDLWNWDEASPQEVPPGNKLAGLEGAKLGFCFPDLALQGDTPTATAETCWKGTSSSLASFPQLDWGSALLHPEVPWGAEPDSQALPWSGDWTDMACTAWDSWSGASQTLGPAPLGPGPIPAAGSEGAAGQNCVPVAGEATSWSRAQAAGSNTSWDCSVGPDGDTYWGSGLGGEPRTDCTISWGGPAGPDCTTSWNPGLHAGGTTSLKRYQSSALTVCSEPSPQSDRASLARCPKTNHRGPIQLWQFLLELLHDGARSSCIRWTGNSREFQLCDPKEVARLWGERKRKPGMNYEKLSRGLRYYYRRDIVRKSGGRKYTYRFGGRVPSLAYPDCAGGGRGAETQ
Conditions: protein: recombinant; tags: N-terminal GST; dsDNA, one strand shown. The essentials:
as §1

The next assay deals with T5, ELF3 (Homo sapiens, UniProt P78545 1-371).
T5 sequence: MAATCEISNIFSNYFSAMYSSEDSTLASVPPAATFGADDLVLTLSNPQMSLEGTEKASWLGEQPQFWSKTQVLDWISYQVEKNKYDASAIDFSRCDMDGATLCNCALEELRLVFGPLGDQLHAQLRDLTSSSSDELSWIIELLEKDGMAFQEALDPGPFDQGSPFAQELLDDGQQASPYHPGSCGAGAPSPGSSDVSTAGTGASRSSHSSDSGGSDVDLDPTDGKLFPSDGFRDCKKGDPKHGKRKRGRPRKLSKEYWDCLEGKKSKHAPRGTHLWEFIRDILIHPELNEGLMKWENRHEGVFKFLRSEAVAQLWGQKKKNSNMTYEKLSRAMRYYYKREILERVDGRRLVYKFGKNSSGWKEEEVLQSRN
Conditions: protein: recombinant; tags: N-terminal GST; dsDNA, one strand shown. In outline:
as §1

In the next assay the target is CRX (Homo sapiens, UniProt O43186 1-299). Conditions: protein: recombinant; tags: N-terminal GST; dsDNA, one strand shown. The essentials:
as §1

For the next assay, the target named is ETV1 (Homo sapiens, UniProt P50549 1-477). The following applies: protein: recombinant; tags: N-terminal GST; dsDNA, one strand shown. In outline:
as §1

The target in another assay is T6, ERF (Homo sapiens, UniProt P50548 1-548).
T6 sequence: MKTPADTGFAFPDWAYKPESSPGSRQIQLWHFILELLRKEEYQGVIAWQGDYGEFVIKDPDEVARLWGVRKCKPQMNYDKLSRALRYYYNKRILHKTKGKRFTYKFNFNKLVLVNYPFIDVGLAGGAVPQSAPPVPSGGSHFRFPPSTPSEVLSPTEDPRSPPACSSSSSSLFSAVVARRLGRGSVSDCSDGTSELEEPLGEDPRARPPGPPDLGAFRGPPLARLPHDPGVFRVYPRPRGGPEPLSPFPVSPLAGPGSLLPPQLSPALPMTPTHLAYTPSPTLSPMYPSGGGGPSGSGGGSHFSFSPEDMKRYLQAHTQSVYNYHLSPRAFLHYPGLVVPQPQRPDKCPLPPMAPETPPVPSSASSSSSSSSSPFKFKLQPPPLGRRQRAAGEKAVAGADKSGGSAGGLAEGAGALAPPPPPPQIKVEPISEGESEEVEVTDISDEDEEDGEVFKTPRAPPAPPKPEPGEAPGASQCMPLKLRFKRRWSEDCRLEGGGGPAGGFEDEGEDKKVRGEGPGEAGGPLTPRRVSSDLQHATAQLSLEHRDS
The following applies: protein: recombinant; tags: N-terminal GST; dsDNA, one strand shown. In outline:
as §1

The target of another assay is T7, ETV3L (Homo sapiens, UniProt Q6ZN32 1-361).
T7 sequence: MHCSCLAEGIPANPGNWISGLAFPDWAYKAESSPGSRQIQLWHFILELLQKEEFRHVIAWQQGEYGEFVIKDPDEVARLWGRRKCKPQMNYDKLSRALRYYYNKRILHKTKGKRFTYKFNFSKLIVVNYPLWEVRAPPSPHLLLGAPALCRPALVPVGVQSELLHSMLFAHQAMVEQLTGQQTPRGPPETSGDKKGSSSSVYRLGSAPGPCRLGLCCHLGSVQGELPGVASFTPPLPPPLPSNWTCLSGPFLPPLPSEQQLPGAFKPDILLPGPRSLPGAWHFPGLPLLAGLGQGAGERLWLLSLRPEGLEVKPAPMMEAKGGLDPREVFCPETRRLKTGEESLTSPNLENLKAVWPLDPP
Conditions: protein: recombinant; tags: N-terminal GST; dsDNA, one strand shown. The essentials:
as §1

The target of the next assay is T8, ETS2 (Homo sapiens, UniProt P15036 1-469).
T8 sequence: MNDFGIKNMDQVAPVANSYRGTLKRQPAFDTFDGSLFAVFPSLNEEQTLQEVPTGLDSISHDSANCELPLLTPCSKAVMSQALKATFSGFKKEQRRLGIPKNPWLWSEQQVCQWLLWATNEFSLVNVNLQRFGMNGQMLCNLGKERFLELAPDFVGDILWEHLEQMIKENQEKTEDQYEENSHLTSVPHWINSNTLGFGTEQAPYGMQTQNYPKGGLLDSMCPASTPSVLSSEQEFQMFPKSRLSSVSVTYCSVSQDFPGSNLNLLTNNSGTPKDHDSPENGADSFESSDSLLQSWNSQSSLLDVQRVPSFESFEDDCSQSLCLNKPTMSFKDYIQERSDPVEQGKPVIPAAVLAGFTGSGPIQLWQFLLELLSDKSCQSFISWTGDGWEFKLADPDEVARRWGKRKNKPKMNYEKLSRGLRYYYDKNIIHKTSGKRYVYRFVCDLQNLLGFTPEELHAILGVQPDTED
Conditions: protein: recombinant; tags: N-terminal GST; dsDNA, one strand shown. The essentials:
as §1

A further assay deals with T9, SPDEF (Homo sapiens, UniProt O95238 1-335).
T9 sequence: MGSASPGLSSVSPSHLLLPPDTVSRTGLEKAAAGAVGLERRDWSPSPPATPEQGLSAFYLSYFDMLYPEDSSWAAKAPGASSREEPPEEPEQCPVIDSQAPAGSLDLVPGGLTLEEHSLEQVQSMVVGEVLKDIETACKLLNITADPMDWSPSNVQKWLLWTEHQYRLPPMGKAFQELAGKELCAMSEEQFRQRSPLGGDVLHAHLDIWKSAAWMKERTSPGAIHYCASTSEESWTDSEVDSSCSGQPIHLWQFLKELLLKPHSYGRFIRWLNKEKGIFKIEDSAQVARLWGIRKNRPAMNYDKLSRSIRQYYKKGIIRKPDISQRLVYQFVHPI
The following applies: protein: recombinant; tags: N-terminal GST; dsDNA, one strand shown. The essentials:
as §1

For the next assay, the target named is T10, ETV7 (Homo sapiens, UniProt Q9Y603 1-341).
T10 sequence: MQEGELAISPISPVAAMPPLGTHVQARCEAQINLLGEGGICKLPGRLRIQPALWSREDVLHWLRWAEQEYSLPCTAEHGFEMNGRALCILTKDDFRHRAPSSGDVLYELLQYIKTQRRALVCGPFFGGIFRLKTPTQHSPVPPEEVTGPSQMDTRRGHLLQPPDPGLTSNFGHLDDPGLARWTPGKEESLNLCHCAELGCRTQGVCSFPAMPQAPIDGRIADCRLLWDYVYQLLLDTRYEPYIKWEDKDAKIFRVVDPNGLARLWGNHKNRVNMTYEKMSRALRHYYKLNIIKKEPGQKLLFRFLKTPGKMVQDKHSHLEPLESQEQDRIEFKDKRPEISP
The following applies: protein: recombinant; tags: N-terminal GST; dsDNA, one strand shown. The essentials:
as §1

The next assay addresses T11, ELF5 (Homo sapiens, UniProt Q9UKW6-2 1-255).
T11 sequence: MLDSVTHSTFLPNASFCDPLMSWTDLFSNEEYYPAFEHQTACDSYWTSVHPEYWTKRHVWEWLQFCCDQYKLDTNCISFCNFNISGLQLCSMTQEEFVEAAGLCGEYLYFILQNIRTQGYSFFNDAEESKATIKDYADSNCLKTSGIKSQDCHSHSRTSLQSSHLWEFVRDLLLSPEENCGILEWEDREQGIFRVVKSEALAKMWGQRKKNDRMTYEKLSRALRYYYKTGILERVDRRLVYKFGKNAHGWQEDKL
Conditions: protein: recombinant; tags: N-terminal GST; dsDNA, one strand shown. In outline:
as §1

For the next assay, the target named is T12, ETV3 (Homo sapiens, UniProt P41162-2 1-143).
T12 sequence: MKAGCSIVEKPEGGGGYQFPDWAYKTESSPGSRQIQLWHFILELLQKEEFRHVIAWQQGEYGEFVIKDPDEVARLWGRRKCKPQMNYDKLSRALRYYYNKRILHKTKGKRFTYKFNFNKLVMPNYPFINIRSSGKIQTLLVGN
The following applies: protein: recombinant; tags: N-terminal GST; dsDNA, one strand shown. The essentials: as §1

The next assay deals with ETV6 (Homo sapiens, UniProt P41212 1-452). The following applies: protein: recombinant; tags: N-terminal GST; dsDNA, one strand shown. The essentials: as §1
ETV6, sequence (P41212 whole entry): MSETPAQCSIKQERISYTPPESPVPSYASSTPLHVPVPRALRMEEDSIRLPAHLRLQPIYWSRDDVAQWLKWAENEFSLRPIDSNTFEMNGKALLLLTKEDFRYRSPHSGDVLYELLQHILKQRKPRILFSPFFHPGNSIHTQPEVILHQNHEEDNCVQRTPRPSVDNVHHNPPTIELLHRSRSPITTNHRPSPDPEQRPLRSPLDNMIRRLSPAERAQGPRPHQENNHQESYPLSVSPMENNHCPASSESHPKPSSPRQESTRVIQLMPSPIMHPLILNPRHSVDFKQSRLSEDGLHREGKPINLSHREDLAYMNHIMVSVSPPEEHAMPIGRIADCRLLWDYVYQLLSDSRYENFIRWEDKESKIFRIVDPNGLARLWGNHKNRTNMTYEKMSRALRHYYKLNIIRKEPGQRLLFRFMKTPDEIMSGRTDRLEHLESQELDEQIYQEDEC

CRX, sequence (O43186 whole entry): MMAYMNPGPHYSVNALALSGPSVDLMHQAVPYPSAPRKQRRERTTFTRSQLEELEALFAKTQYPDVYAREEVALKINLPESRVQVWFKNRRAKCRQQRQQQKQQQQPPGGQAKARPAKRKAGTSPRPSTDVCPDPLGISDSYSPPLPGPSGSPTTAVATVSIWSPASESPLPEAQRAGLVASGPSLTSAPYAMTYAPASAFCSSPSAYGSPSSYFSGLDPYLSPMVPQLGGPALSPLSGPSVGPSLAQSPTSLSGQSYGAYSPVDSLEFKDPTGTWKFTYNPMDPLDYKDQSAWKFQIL
ELF4, sequence (Q99607 whole entry): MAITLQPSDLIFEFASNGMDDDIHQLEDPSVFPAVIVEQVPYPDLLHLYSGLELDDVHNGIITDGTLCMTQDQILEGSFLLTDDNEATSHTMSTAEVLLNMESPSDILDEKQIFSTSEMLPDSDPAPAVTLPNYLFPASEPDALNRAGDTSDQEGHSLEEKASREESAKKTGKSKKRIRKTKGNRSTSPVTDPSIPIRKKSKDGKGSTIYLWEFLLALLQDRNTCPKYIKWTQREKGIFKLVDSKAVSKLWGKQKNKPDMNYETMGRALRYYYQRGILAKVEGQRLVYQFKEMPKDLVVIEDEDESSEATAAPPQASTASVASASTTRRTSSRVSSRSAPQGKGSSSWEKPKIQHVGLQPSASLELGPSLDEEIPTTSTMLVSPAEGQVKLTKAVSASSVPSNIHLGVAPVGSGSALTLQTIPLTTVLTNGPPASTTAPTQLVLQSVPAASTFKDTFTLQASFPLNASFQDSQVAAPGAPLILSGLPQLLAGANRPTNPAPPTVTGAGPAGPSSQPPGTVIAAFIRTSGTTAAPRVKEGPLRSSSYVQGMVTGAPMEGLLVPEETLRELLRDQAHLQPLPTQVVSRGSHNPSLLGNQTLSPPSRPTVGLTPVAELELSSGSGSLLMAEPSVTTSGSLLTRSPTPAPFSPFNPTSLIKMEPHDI
HSF1, sequence (Q00613 whole entry): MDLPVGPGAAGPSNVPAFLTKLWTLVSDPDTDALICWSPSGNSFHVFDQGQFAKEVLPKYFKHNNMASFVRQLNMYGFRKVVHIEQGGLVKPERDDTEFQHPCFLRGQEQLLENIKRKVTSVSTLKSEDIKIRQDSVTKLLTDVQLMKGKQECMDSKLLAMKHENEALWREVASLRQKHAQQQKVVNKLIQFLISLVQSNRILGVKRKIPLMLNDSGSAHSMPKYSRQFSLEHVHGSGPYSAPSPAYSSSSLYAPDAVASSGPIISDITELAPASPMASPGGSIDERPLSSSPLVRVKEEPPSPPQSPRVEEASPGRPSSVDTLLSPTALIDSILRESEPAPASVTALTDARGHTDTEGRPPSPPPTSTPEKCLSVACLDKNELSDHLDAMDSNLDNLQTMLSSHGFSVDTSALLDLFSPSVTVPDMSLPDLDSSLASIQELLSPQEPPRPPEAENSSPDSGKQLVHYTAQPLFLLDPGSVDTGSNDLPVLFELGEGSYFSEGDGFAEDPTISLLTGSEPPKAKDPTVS
ETV1, sequence (P50549 whole entry): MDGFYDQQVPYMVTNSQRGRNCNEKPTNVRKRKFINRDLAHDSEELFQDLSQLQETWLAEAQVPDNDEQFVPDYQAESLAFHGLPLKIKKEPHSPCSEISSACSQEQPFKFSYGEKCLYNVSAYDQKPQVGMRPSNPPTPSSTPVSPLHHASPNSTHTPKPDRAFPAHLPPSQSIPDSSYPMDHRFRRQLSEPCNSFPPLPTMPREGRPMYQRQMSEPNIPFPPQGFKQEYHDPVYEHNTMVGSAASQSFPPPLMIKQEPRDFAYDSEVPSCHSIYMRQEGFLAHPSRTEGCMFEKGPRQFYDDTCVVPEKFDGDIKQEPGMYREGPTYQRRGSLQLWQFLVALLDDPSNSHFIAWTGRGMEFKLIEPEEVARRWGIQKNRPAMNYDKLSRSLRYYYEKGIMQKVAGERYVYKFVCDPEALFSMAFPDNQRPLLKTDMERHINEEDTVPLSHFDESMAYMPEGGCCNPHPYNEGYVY
ETV5, sequence (P41161 whole entry): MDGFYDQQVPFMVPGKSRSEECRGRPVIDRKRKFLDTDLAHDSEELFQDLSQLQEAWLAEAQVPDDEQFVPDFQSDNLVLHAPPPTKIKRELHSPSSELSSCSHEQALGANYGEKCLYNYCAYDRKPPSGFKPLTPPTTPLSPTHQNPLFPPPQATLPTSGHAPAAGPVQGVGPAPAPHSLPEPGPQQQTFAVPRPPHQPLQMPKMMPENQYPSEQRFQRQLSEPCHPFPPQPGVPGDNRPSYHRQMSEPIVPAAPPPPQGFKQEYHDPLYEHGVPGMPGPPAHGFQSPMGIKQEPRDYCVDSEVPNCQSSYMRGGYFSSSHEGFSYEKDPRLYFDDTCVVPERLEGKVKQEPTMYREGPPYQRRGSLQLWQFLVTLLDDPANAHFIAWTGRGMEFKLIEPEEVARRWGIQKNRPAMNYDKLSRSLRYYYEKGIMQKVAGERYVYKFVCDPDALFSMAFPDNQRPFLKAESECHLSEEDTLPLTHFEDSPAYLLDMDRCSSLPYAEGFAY

Take TATAAT: the binding signal in the assay with FEV was 1.16 fold enrichment (6-mer frequency, TF over GST control); with ETV5, 1.17 fold enrichment (6-mer frequency, TF over GST control); with HSF1 it was 1.82 fold enrichment (6-mer frequency, TF over GST control); in the assay with SPIC, 1.1 fold enrichment (6-mer frequency, TF over GST control); with ELF4, 1.13 fold enrichment (6-mer frequency, TF over GST control); with ELK4, 1.25 fold enrichment (6-mer frequency, TF over GST control). For the same sequence, the binding signal is 1.3 fold enrichment (6-mer frequency, TF over GST control) with ETV2; 1.27 fold enrichment (6-mer frequency, TF over GST control) with ELF3; 2.69 fold enrichment (6-mer frequency, TF over GST control) with CRX; 1.15 fold enrichment (6-mer frequency, TF over GST control) with ETV1; 1.25 fold enrichment (6-mer frequency, TF over GST control) in the assay with ERF; 1.23 fold enrichment (6-mer frequency, TF over GST control) in the assay with ETV3L. The binding signal was 1.19 fold enrichment (6-mer frequency, TF over GST control) in the assay with ETS2; 1.27 fold enrichment (6-mer frequency, TF over GST control) in the assay with SPDEF; 1.17 fold enrichment (6-mer frequency, TF over GST control) with ETV7; 1.18 fold enrichment (6-mer frequency, TF over GST control) with ELF5; 1.19 fold enrichment (6-mer frequency, TF over GST control) in the assay with ETV3; 1.24 fold enrichment (6-mer frequency, TF over GST control) in the assay with ETV6.
